Reference: PubChem BioAssay (NCI)
Several values for one entry are separate records, joined by “and”; a condition that tells them apart may be missing. Equal entries are not always repeated. This is part of a sample that, as a whole, favours compounds with a hit. Of some 83,000 tested, about 20% had one in any assay.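 Values shown are percent growth following 48 h exposure of cells in 96-well plates to a single concentration of compound; below 10 was considered active.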 Activity calls are given as the source filed them.

Assays:
Assay in all cases: NCI-60 one-dose screen, 48 h (100 = growth as untreated, 0 = no growth, -100 = all killed)
Details in all cases: 10 µM unless noted
NCI-H23 lung = test system: NCI-H23 lung
NCI-H226 lung = test system: NCI-H226 lung
HOP-62 NSCLC = test system: HOP-62 NSCLC
NCI-H460 lung = test system: NCI-H460 lung
HOP-92 NSCLC = test system: HOP-92 NSCLC
A549/ATCC NSCLC = test system: A549/ATCC NSCLC
786-0 renal = test system: 786-0 renal
COLO 205 colon = test system: COLO 205 colon
DU-145 prostate = test system: DU-145 prostate
K-562 leukemia = test system: K-562 leukemia
MALME-3M melanoma = test system: MALME-3M melanoma
MDA-MB-231 breast = test system: MDA-MB-231 breast
RXF 393 renal = test system: RXF 393 renal
SF-268 CNS = test system: SF-268 CNS
SF-295 CNS = test system: SF-295 CNS
SF-539 CNS = test system: SF-539 CNS
UACC-257 melanoma = test system: UACC-257 melanoma
M14 melanoma = test system: M14 melanoma
NCI-H522 lung = test system: NCI-H522 lung
NCI-H322M lung = test system: NCI-H322M lung

Measured: growth

O=NN1CCCCC1
inactive: NCI-H23 lung 104% | NCI-H226 lung 109% | HOP-62 NSCLC 102% | NCI-H460 lung 116% | HOP-92 NSCLC 110% | A549/ATCC NSCLC 102% | 786-0 renal 103% | COLO 205 colon 107% | DU-145 prostate 107% | K-562 leukemia 121% | MALME-3M melanoma 120% | MDA-MB-231 breast 95.9% | RXF 393 renal 118% | SF-268 CNS 96.1% | SF-295 CNS 119% | SF-539 CNS 91.8% | UACC-257 melanoma 97.8% | M14 melanoma 103%

C[C@]12CCc3sc(Nc4ccc(OC(F)(F)F)cc4)nc3C1=CC[C@@H]1[C@@H]2CC[C@]2(C)C(=O)CC[C@@H]12
inactive: NCI-H23 lung 75.5% | NCI-H226 lung 74.9% | HOP-62 NSCLC 80% | NCI-H460 lung 53.3% | HOP-92 NSCLC 75% | NCI-H522 lung 89.1% | A549/ATCC NSCLC 67% | 786-0 renal 30.5% | COLO 205 colon 67.9% | DU-145 prostate 66.1% | MALME-3M melanoma 76.8% | MDA-MB-231 breast 73.5% | SF-268 CNS 68.6% | UACC-257 melanoma 84% | M14 melanoma 83.9%
active: K-562 leukemia 8.2% | RXF 393 renal -32.2% | SF-295 CNS -2.71% | SF-539 CNS -5.4%

C[C@]12CC[C@@H](OC(=O)N(CCCl)N=O)C[C@@H]1CC[C@@H]1[C@@H]2CC[C@]2(C)C(=O)CC[C@@H]12
active: NCI-H460 lung -67.5% | HOP-92 NSCLC -10.2% | COLO 205 colon -72.1% | DU-145 prostate -0.658% | SF-295 CNS -15.7% | SF-539 CNS 1.49%
inactive: NCI-H23 lung 74.7% | NCI-H226 lung 88% | HOP-62 NSCLC 38.6% | NCI-H522 lung 51.1% | A549/ATCC NSCLC 10.3% | 786-0 renal 28.4% | K-562 leukemia 23.2% | MALME-3M melanoma 108% | MDA-MB-231 breast 81.9% | RXF 393 renal 78% | SF-268 CNS 30.6% | UACC-257 melanoma 76.2% | M14 melanoma 72.5%

CCCC[C@H]1C(=O)O[C@H](C)[C@H](NC(=O)c2cccc(NC=O)c2O)C(=O)O[C@@H](C)[C@@H]1OC(=O)CC(C)C
active: RXF 393 renal 6.91% | SF-295 CNS 9.04%
inactive: NCI-H226 lung 44.1% | NCI-H322M lung 66.3% | HOP-62 NSCLC 48.4% | NCI-H460 lung 19.9% | HOP-92 NSCLC 32.9% | NCI-H522 lung 51.2% | A549/ATCC NSCLC 11.5% | 786-0 renal 44.8% | COLO 205 colon 42.2% | DU-145 prostate 85.9% | K-562 leukemia 26.4% | MALME-3M melanoma 44% | MDA-MB-231 breast 58.7% | SF-268 CNS 46.6% | SF-539 CNS 39.3% | UACC-257 melanoma 42.8%

CCCN1C(=O)NC(=O)C(CC)(N2C(=O)c3c(F)c(F)c(F)c(F)c3C2=O)C1=O (stereo unspecified)
inactive: NCI-H226 lung 27.4%
active: NCI-H322M lung -57.7% | HOP-62 NSCLC -57.3% | NCI-H460 lung -81% | HOP-92 NSCLC -50.5% | NCI-H522 lung -82.3% | A549/ATCC NSCLC -64.7% | 786-0 renal -58.5% | COLO 205 colon -81.9% | DU-145 prostate -98.9% | K-562 leukemia -81.7% | MALME-3M melanoma -71.1% | MDA-MB-231 breast -78.7% | RXF 393 renal -95.1% | SF-268 CNS -82.5% | SF-295 CNS -68.6% | SF-539 CNS -96.7% | UACC-257 melanoma -83.3% | M14 melanoma -64.7%

CC[C@H](C)[C@H](NC(=O)CN(C)C)C(=O)N(C)[C@H](C[C@@H](OC(C)=O)c1nc(C(=O)NC23CC(C(=O)OC)(C2)C3)cs1)C(C)C
active: NCI-H460 lung 7.29% | COLO 205 colon -35.8% | DU-145 prostate 9.21% | K-562 leukemia 9.47% | MDA-MB-231 breast 1.51% | RXF 393 renal 8.43% | SF-539 CNS -8.6% | M14 melanoma -8.54%
inactive: NCI-H226 lung 35.2% | NCI-H322M lung 39.2% | HOP-62 NSCLC 20.1% | HOP-92 NSCLC 57.2% | NCI-H522 lung 12% | A549/ATCC NSCLC 19.3% | 786-0 renal 26.4% | MALME-3M melanoma 50.9% | SF-268 CNS 21.8% | SF-295 CNS 13.8% | UACC-257 melanoma 46.8%

ClCc1ccc(Cl)c(Cl)c1
inactive: NCI-H23 lung 102% | NCI-H226 lung 93.7% | HOP-62 NSCLC 111% | NCI-H460 lung 103% | NCI-H522 lung 94.2% | A549/ATCC NSCLC 107% | 786-0 renal 95.4% | COLO 205 colon 116% | DU-145 prostate 106% | K-562 leukemia 107% | MALME-3M melanoma 83% | MDA-MB-231 breast 108% | SF-268 CNS 101% | SF-295 CNS 94.4% | SF-539 CNS 99.6% | UACC-257 melanoma 98.3% | M14 melanoma 95.3%

O=C(O)C(O)c1ccc(Cl)cc1 (stereo unspecified)
inactive: NCI-H23 lung 99.1% and 107% | NCI-H226 lung 97% and 103% | HOP-62 NSCLC 107% | NCI-H460 lung 106% and 114% | HOP-92 NSCLC 112% | NCI-H522 lung 100% and 88.1% | A549/ATCC NSCLC 107% and 95.6% | 786-0 renal 97.6% and 96.7% | COLO 205 colon 106% and 116% | DU-145 prostate 112% and 109% | K-562 leukemia 118% | MALME-3M melanoma 110% and 102% | MDA-MB-231 breast 96.8% and 119% | RXF 393 renal 88.5% and 122% | SF-268 CNS 110% and 101% | SF-295 CNS 101% and 116% | SF-539 CNS 97.5% and 118% | UACC-257 melanoma 109% and 91.8% | M14 melanoma 99.9% and 104%

CO/N=C1\CC[C@]2(C)[C@H]3CC[C@]4(C)C(=O)CC[C@H]4[C@@H]3C[C@@H]3SC(N)=N[C@@]32C1
inactive: NCI-H23 lung 99.4% | NCI-H226 lung 107% | HOP-62 NSCLC 112% | NCI-H460 lung 98.9% | HOP-92 NSCLC 105% | NCI-H522 lung 94.9% | A549/ATCC NSCLC 101% | 786-0 renal 98% | COLO 205 colon 111% | DU-145 prostate 87.9% | K-562 leukemia 70.7% | MALME-3M melanoma 94% | MDA-MB-231 breast 101% | RXF 393 renal 104% | SF-268 CNS 93.5% | SF-295 CNS 99.1% | SF-539 CNS 100% | UACC-257 melanoma 101% | M14 melanoma 86%

CC1(C)C2CCC1(CS(=O)(=O)O)C(=O)C2 (stereo unspecified)
inactive: NCI-H23 lung 108% and 105% | NCI-H226 lung 128% and 102% | NCI-H460 lung 111% and 108% | HOP-92 NSCLC 66.9% and 99.9% | NCI-H522 lung 95.4% and 107% | A549/ATCC NSCLC 96.6% and 96.8% | 786-0 renal 101% and 98.8% | COLO 205 colon 92.9% and 132% | DU-145 prostate 109% and 125% | K-562 leukemia 99.8% and 123% | MALME-3M melanoma 85.1% and 105% | MDA-MB-231 breast 94.9% and 108% | RXF 393 renal 137% and 123% | SF-268 CNS 107% and 105% | SF-295 CNS 101% and 100% | SF-539 CNS 91% and 112% | UACC-257 melanoma 99.5% and 96.6% | M14 melanoma 98% and 105%

COC12CC3C4=CCOC5CC(=O)N6c7ccccc7C1(CCN2C4)C6C53 (stereo unspecified)
inactive: NCI-H23 lung 102% | NCI-H226 lung 103% | HOP-62 NSCLC 99.1% | NCI-H460 lung 109% | HOP-92 NSCLC 102% | NCI-H522 lung 89.9% | A549/ATCC NSCLC 91.2% | 786-0 renal 99.1% | COLO 205 colon 105% | DU-145 prostate 117% | MALME-3M melanoma 112% | MDA-MB-231 breast 106% | RXF 393 renal 129% | SF-268 CNS 111% | SF-295 CNS 111% | SF-539 CNS 100% | UACC-257 melanoma 84% | M14 melanoma 99.2%

Oc1cc(N2CC2)c(O)cc1N1CC1
inactive: NCI-H322M lung 20.4% | 786-0 renal 22.3% | K-562 leukemia 17.1% | MDA-MB-231 breast 96.9% | SF-295 CNS 15.9%
active: NCI-H226 lung -16.4% | HOP-62 NSCLC -12.8% | NCI-H460 lung -14.6% | HOP-92 NSCLC 5.86% | NCI-H522 lung -74.7% | A549/ATCC NSCLC -1.9% | COLO 205 colon -72.7% | DU-145 prostate 9.43% | MALME-3M melanoma -89.6% | RXF 393 renal -78% | SF-268 CNS 7.87% | SF-539 CNS -12% | UACC-257 melanoma -47.1% | M14 melanoma -50.4%

O=[N+]([O-])c1ccc(P(=O)(O)O)cc1
inactive: NCI-H23 lung 105% | NCI-H226 lung 97.6% | NCI-H460 lung 103% | HOP-92 NSCLC 85% | NCI-H522 lung 92.3% | A549/ATCC NSCLC 103% | 786-0 renal 96% | COLO 205 colon 103% | DU-145 prostate 110% | K-562 leukemia 108% | MALME-3M melanoma 92.6% | MDA-MB-231 breast 109% | RXF 393 renal 103% | SF-268 CNS 106% | SF-295 CNS 96% | SF-539 CNS 103% | UACC-257 melanoma 111% | M14 melanoma 96.1%

CCOC(=O)c1cncn1C(C)c1ccccc1 (stereo unspecified)
inactive: NCI-H23 lung 118% | NCI-H226 lung 105% | HOP-62 NSCLC 97.7% | NCI-H460 lung 118% | HOP-92 NSCLC 95.8% | NCI-H522 lung 94.3% | A549/ATCC NSCLC 103% | 786-0 renal 97% | COLO 205 colon 109% | DU-145 prostate 120% | K-562 leukemia 96.7% | MALME-3M melanoma 109% | MDA-MB-231 breast 112% | RXF 393 renal 103% | SF-268 CNS 113% | SF-295 CNS 104% | SF-539 CNS 107% | UACC-257 melanoma 103% | M14 melanoma 103%

NC(=O)Oc1cc(OC(N)=O)cc(N(CCCl)CCCl)c1
inactive: NCI-H23 lung 50% | NCI-H226 lung 79.5% | HOP-62 NSCLC 58.5% | NCI-H460 lung 23.9% | HOP-92 NSCLC 75.9% | NCI-H522 lung 17.9% | A549/ATCC NSCLC 50.6% | 786-0 renal 28.6% | COLO 205 colon 86.8% | DU-145 prostate 34.3% | K-562 leukemia 55.2% | MALME-3M melanoma 80.6% | MDA-MB-231 breast 97.9% | SF-268 CNS 39.7% | SF-539 CNS 23.3% | UACC-257 melanoma 57.2% | M14 melanoma 49.4%
